SNCA expr inhib: reduces expression of the alpha-synuclein gene. HEK-293 SNCA-luciferase knock-in, luminescence, 24 h. Potency, µM (top dose mostly 57.2 µM), for inactives: at the top dose activity change, negative = inhibition, usual class: inhibitors. 140,000 tested, 0.17% active;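 also: potency is read from the fitted curve at half-maximal effect; plate controls were DMSO cells for no effect and cell-free wells for full effect; nearly all actives have a fitted effect of over 45% in size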
GPT2 inh: GPT2 alanine aminotransferase inhibition; 100,000 tested, 0.25% active; Recombinant GPT2, coupled pyruvate oxidase/HRP Amplex Red fluorescence; Q8TD30; Potency, µM (highest dose often 57.7 µM), inactives show at the highest dose activity change, negative = inhibition, actives largely listed as inhibitors; AID 1671188; also: potency is read from the fitted curve at half-maximal effect; nearly all actives have a fitted effect of over 60% in size
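Fluorescence of coupled pyruvate oxidase/HRP/Amplex Red system (50uM Amplex, 30 min, dark) reports pyruvate formed by GPT2. Enzyme reaction: 10ng/uL GPT2, 2mM L-alanine, 250uM a-KG, 30 min room temperature, pH 7.5; 50uM AOA control.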
IP6K1 inh: inhibitors of human IP6K1 | 140,000 tested, 0.81% active | IP6K1 kinase, ADP-Glo luminescence, 2 h; active compounds read low | Q92551 | activity change, % (series mostly up to about 58 µM) | AID 1645851; in the data active = activity change below about -25%
Target sequence (Q92551 whole entry, looked up): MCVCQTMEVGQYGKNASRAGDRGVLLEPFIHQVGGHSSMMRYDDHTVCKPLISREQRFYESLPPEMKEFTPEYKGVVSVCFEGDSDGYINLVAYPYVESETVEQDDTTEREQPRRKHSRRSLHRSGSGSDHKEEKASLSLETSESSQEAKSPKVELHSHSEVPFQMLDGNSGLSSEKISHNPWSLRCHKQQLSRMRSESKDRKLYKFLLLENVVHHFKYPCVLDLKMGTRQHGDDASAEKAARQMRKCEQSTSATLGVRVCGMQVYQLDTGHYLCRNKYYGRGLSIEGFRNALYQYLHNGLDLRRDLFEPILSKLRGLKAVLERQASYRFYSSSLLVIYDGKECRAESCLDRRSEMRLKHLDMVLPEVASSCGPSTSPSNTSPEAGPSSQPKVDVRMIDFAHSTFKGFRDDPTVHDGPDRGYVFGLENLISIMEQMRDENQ
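ADP-Glo luminescence measures ADP made by human IP6K1 during a 2 h RT reaction with ATP/IP6 (mix at 1.3 mM/130 uM); top library doses 57.5 and 19.1 uM final.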
SNCA viab count: reduces viability of HEK-293 SNCA reporter cells; 150,000 tested, 0.12% active; HEK-293-SNCA-luc viability, GF-AFC fluorescence, 24 h; Potency, µM (series often up to 57.1 µM), for the others: at the top dose activity change, negative = cytotoxicity, hits mostly cytotoxic; AID 1671193;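 also: potency is read from the fitted curve at half-maximal effect; 0% = DMSO-treated cells and -100% = medium-only wells without cells; nearly all actives have a fitted effect of over 30% in size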
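Cytotoxicity counterscreen: after 24 h compound treatment of genome-edited SNCA-luciferase HEK-293 cells, live-cell protease substrate GF-AFC read by fluorescence after 30 min; activity scaled between DMSO (0%) and medium-only (-100%), curves Hill-fitted.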
IP6K1 inh cnf: human IP6K1 inhibition, confirmatory | shares compounds with IP6K1 inh | recombinant IP6K1 kinase, ADP-Glo luminescence, 2 h | Potency, µM (top dose mostly 49 µM), inactives show at the highest dose activity change, negative = inhibition, hits mostly inhibitors | 1,200 tested, 13% active | AID 1645852; also: potency is read from the fitted curve at half-maximal effect; nearly all actives have a fitted effect of over 65% in size
Active calls of the source: *; i = inactive; ? = inconclusive; . = no result given; ! = a repeat was not active; [ ] = dose if it differs, or a comment. This is a sample that favours compounds with a hit; in the whole collection about 0.9% have one here. Unless noted, calls follow the shape of the dose curve; as a rule, active = well fitted curve in the direction sought with a large enough effect; inconclusive = small, poorly fitted or top-dose-only effect, or another doubt; inactive = no such curve, though single readings can be large; an effect the other way counts as inactive or inconclusive. Unless noted, % is scaled to controls: 0 for no effect and ±100 for the full control effect.

SMILES	SNCA expr inhib	GPT2 inh	IP6K1 inh	SNCA viab count	IP6K1 inh cnf
Cc1nn(-c2ccccc2)c2c1C(C(C)C)N(C1CCN(C(=O)c3ccccc3F)CC1)C2=O (centres undefined)	.	.	14.3	.	.
CCCOc1ccc(C(=O)Nc2c(C(=O)c3ccc(C)cc3)oc3ccccc23)cc1	32.9%	.	14.7	19.0%	.
Cc1c(Cl)cccc1NC(=O)CSc1nc(=O)[nH]c2c1CCCC2	-4.5%	.	-26.9*	-1.5%	-16.0%
COc1ccccc1CNC(=O)c1cc2c(s1)-c1ccccc1OC2	132.4%	.	13.3	5.2%	.
CSc1ccc(/C=C/c2nc3ccccc3n2S(=O)(=O)c2ccc(F)c(C)c2)cc1	-84.3%	.	-38.8*	-5.9%	?
COc1ccc(Cl)cc1NC(=O)CN(C)S(=O)(=O)c1ccc(Br)s1	?	.	-26.2*	2.7%	28.8%
CN1CCN(c2ccnc(-c3cccc(NS(C)(=O)=O)c3)n2)CC1	-5.4%	.	.	5.6%	.
CN1CCN(c2ccc(C(=O)Nc3n[nH]c4ccc(Cc5cc(F)cc(F)c5)cc34)c(NC3CCOCC3)c2)CC1	?	i	-11.8	27µM*!	.
CNC(=O)c1cc(C2CC2)nc2onc(C3CCN(C(=O)OC)CC3)c12	.	.	-6.5	.	.
NCCC(=O)N1CCC(n2nccc2NC(=O)Nc2cccc(F)c2)CC1	2.2%	i[11.5 µM]	-29.9*	0.7%	15.6%
O=C(CCc1ccccc1)N1CCC2(CC1)CC(N(Cc1ccccc1)C1CC1)CCO2 (centres undefined)	-9.3%	-1.1%	-27.3*	1.6%	-14.3%
CC(Oc1ccccc1)C(=O)OCc1cc(=O)n2nc(C(C)C)sc2n1 (centres undefined)	19.8%	.	-30.2*	0.2%	-8.9%
O=C1[C@@H]2C[C@@H](CN2Cc2ccc(Cl)cc2)Oc2ccccc2N1Cc1ccccc1	?	4.0%[88.5 µM]	6.6	-19.5%[87.6 µM]	.
CCOC(=O)c1ccc(NC2CCCCC2)c(N)c1	.	3.55µM*	-8.1	-3.9%	.
Cc1cn2c(=O)c(S(=O)(=O)NCCc3ccc(Cl)cc3)c(C)nc2s1	13.2%	.	-6.1	4.2%	.
Cc1ccc(NS(=O)(=O)c2ccc3[nH]c4c(c3c2)CCCC4)cc1N(C)C	?	.	-26.6*	-23.3%	-6.6%
O=C1NCCN2CC3(CCN(C(=O)CC4CCCCC4)CC3)CC12 (centres undefined)	-2.9%	i	-6.9	19.3%	.
Cc1nnc2ccc(N3CCC(NC(=O)NC4CCCC4)CC3)nn12	.	.	-1.2	.	.
CC(C)c1nc2ccc(C(=O)NCCCN3CCN(c4cccc(Cl)c4)CC3)cc2o1	56.5%	.	-34.0*	-13.1%	?
CN1CCN(c2ccc(-c3cc4c(ccn4C)c(C(=O)NCC4CCOCC4)n3)cc2)CC1	7.4%	i	-8.7	-2.3%	.
CC(=O)Nc1cccc(-c2nnc(SCC(=O)c3cc([N+](=O)[O-])ccc3Cl)o2)c1	-5.6%	.	-31.0*	?	?
O=C(Nc1cccc(F)c1)c1cc(-c2ccc[nH]2)n[nH]1	196.3%	i	26.0	0.7%	.
Cc1cc(C)cc(NC(=O)CCCc2nc(-c3ccco3)no2)c1	4.9%	.	-26.7*	-0.3%	-14.4%
CCCC(=O)c1ccc(OC(=O)c2c(-c3ccccc3Cl)noc2C)cc1	3.8%	.	-34.9*	2.9%	-11.7%
CCOc1ccc(CNC(=O)C(C)n2ncn3cccc3c2=O)cc1 (centres undefined)	-11.0%	.	-27.2*	4.7%	-11.3%
SMILES	SNCA expr inhib	GPT2 inh	IP6K1 inh	SNCA viab count	IP6K1 inh cnf
CC(C)Cn1c(=O)c2ccccc2n2c(CCC(=O)NCc3ccc(Cl)cc3)nnc12	5.7%	.	-28.3*	1.7%	-2.8%
CC(C)NCC(O)c1cc(O)cc(O)c1 (centres undefined)	-3.9%	?	-0.4	3.8%	.
C/C=C(\C)C(=O)O[C@H]1C=C(CO)C(=O)[C@H](OC(C)=O)[C@H]1C(C)C	.	i	1.2	?	.
CN[C@H](CC(C)C)C(=O)N[C@H]1C(=O)N[C@@H](CC(N)=O)C(=O)N[C@H]2C(=O)N[C@H]3C(=O)N[C@H](C(=O)N[C@H](C(=O)O)c4cc(O)cc(O)c4-c4cc3ccc4O)[C@H](O[C@H]3C[C@](C)(N)[C@@H](O)[C@H](C)O3)c3ccc(c(Cl)c3)Oc3cc2cc(c3O[C@@H]2O[C@H](CO)[C@@H](O)[C@H](O)[C@H]2O[C@H]2C[C@](C)(NCc3ccc(-c4ccc(Cl)cc4)cc3)[C@@H](O)[C@H](C)O2)Oc2ccc(cc2Cl)[C@H]1O	.	1.8%[17.1 µM]	-32.5*	10.3%[23.9 µM]	?
Cc1[nH]c(/C=C2\C(=O)Nc3ccc(F)cc32)c(C)c1C(=O)NCCN1CCCC1	.	i	-5.4	-11.1%	1.9%[18.9 µM]
CCOc1cc(C(=O)Nc2ccc(-c3nc4ncccc4o3)cc2C)cc(OCC)c1OCC	-20.3%	.	-26.2*	5.3%	9.0%
O=C1CC(c2ccc(Cl)cc2)c2cc3c(cc2N1)OCCO3 (centres undefined)	-12.8%	.	-19.8	-15.1%	.
Cc1ccc(C2CC(=O)n3nc(-c4ccc(Cl)cc4)nc3S2)cc1 (centres undefined)	-5.8%	.	-13.4	8.6%	.
CNc1nc2c(s1)C(c1ccc(Cl)cc1)CC(=O)N2 (centres undefined)	15.4%	?	-28.3*	5.6%	16.4µM*
Cc1nc2n(c1C(=O)NCc1cccs1)CCC(Nc1ccccc1)C2 (centres undefined)	-3.5%[87.6 µM]	i	19.5	2.6%[87.6 µM]	.
Cc1ccccc1Cc1c(C)nc2c(-c3ccccc3)c(C)[nH]n2c1=O	?	.	-18.8	-25.1%	.
O=C1CN(C(=O)c2ccc(F)cc2)CC(O)CN1Cc1ccc(Cl)cc1 (centres undefined)	.	.	-2.9	.	.
CCOC(=O)c1cccc(NC(=O)N2CC[C@@H](CC(=O)Nc3nccs3)[C@@H](CC)C2)c1	-11.7%	i	-35.3*	4.0%	?
COc1ccccc1CNC(=O)c1cc2cccc3c2n1CC(C)S3 (centres undefined)	?	.	-32.8*	-15.0%	-16.6%
Cc1ccccc1Nc1nc(N)c(C(=O)c2ccccc2Cl)s1	-23.1%	.	-51.7*	?	3.26µM*
CSc1ccc(CCNC(=O)Cn2nc(C)n3c(cc4sccc43)c2=O)cc1	1.8%	.	-80.1*	6.9%	-1.9%
CCC(=O)Nc1ccc(-c2c(-c3cc(OC)cc(OC)c3)nn(-c3ccc(C)cc3)c2OC(C)=O)cc1	-7.2%	6.31µM*	0.9	-5.3%	.
CC(C)CCN1CC2(CCCN(S(=O)(=O)N3CCOCC3)C2)CCC1=O (centres undefined)	16.8%	0.4%[11.5 µM]	-33.4*	-5.8%	-11.2%
COc1ccccc1Nc1ccnc(N2CCC(NC(=O)Cc3ccccn3)CC2)n1	20.4%	-0.2%	9.8	-1.3%[12.5 µM]	.
COc1ccc(S(=O)(=O)N2CCC(C(=O)Nc3cc(C(F)(F)F)ccc3Cl)CC2)cc1	?	.	-42.8*	?	-11.7%
CC(C)C(=O)N1c2ncnn2C2(CCCCC2)[C@@H]2CCCC[C@@H]21	-20.3%	.	-29.9*	5.5%	-16.9%
O=C(CCn1cnc2ccccc2c1=O)NC1CCCN(CCc2ccccc2)C1 (centres undefined)	-22.1%	i	1.6	3.1%	.

From PubChem
